Laboratory results from the supplement of paper PMC10681739.

Target: T1, ETS1 (UniProt P14921)
T1 sequence: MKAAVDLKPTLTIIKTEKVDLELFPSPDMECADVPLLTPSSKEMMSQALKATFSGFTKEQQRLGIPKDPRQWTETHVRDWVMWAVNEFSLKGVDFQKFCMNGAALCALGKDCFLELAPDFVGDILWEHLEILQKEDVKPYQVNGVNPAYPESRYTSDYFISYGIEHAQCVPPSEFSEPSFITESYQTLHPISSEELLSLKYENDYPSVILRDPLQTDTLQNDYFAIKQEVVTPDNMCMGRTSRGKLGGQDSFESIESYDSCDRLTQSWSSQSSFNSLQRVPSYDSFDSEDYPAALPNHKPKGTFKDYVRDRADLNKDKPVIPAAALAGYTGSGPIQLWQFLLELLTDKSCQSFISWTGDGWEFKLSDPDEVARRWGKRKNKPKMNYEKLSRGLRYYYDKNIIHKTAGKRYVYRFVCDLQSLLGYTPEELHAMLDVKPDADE
Test: TF binding intensity (PBM fluorescence), negative control probe (arbitrary fluorescence units); higher = stronger binding
Description: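 gcPBM negative-control 36-bp genomic probes lacking TF binding sites. Each was incubated with recombinant human ETS1 or RUNX1 alone and detected by antibody fluorescence. Values are medians over replicate spots (4 spots for the ETS1-RUNX1 arrays, 3 for the ETS1-ETS1 array). The probes sit in constant array flanks that are not printed.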

| Sequence | TF binding intensity |
| --- | --- |
| CACAGGTTCTTCTTCAAGGGCAGGGCACTGCACCTT (protein concentration 10 nM) | 110 |
| AAAACAAACAAACCAAACAACACAACAGAAGTTTTC (protein concentration 10 nM) | 150 |
| TTATCAAGTGAATCAAGCCATTGTCGGGTCGAAATA (protein concentration 10 nM) | 117 |
| TTTCTGTTTTGTTTTATTTTGTTTGTTTTTATTCTG (protein concentration 10 nM) | 128 |
| GCAACACTCACTCAAACCACAGTAATCAAAAGGCAC (protein concentration 1 nM) | 496 |
| GAGCATCACAAGGTCAGAGGAGGGGGCGGCCAGGGT (protein concentration 10 nM) | 240 |
| CTGTTGTTTGACTTTAGTCATCTCCTACTTTTATAG (protein concentration 10 nM) | 137 |
| ACGAAAGTAAACAGTACTAGGTGCAGGGGCTTTAAT (protein concentration 10 nM) | 117 |
| TATTTTCCAAAAGTGGCCACAACAACATCTGCCAAC (protein concentration 1 nM) | 442 |
| AAGCCTGGAGTTGGGGTGGTGGGGTGAGAATCAGCC (protein concentration 10 nM) | 170 |
| TTTCAGAGGGAAAAGAATTTTGCCGTTCGCGTTCGA (protein concentration 10 nM) | 113 |
| CATTAGTAAACCCTTACCACACCCAAACAACAAAAG (protein concentration 1 nM) | 541 |
| TGGAAAATAATATTTCAAGACCATAATATGGCTGCT (protein concentration 10 nM) | 100 |
| TCTGAATGCTAAGCTCATCGAAGACGCCCAGCACTT (protein concentration 10 nM) | 123 |
| GCTGGGGTTTGCTGCCTGGAGGCAGCCTGTCCAGGA (protein concentration 10 nM) | 109 |
| TGCTCTAGAGATGTGATCGTCCTCATTTCATGAAGG (protein concentration 10 nM) | 121 |
| TGGCCTGGGAAAGAACCCACAGGCTTCTGGTTGCTG (protein concentration 1 nM) | 597 |
| GCTTTTTTTTTCTGTTGTGGGAGAAAGATGAGAGTC (protein concentration 1 nM) | 535 |
| TGACCGGCAGGCCCGAAGCCCCCTGGGATGCCTGGC (protein concentration 10 nM) | 105 |
| ATTCCAATCCTATGTGCTTTAAAGCTTCTAGACATT (protein concentration 10 nM) | 119 |

| Sequence | TF binding intensity |
| --- | --- |
| TACTACTATAAAGATGGATACATGTCGTTATACATT (protein concentration 10 nM) | 106 |
| CAGGCATCTGTCATGCCCAGTAATTAATTGCTCCAA (protein concentration 10 nM) | 117 |
| ATGTTTTCGGTTCTTAGGACCCAGGTGCTCACCACA (protein concentration 10 nM) | 106 |
| TCCGATGTTACCTGGGCTGGGCCATGGAGAATGGCG (protein concentration 10 nM) | 112 |
| TTTTTAAATTCGGTTTTGTGTTTTATCTTCAATTTC (protein concentration 10 nM) | 105 |
| TAGAAACCGTGTTTTAAATTTAACACTGGTAAGATG (protein concentration 10 nM) | 113 |
| ACCCTGAGCCCTCTCCCGCTCCCTGGGTCTCAGCCT (protein concentration 10 nM) | 98.1 |
| AAAATACTGCCTTCAAGTACTGTGACTCTTTTCAGG (protein concentration 10 nM) | 112 |
| CTGGATTTCTGTACTTTGGTTGGCTTATATTACATC (protein concentration 10 nM) | 171 |
| GCAGCTCTAGTTTCTACCACACCAATGGGAGGGATC (protein concentration 1 nM) | 320 |
| CCGGCTGTCTCCTGCACCCAGGTAAGCAGCGGCGCT (protein concentration 10 nM) | 108 |
| TTAATTAAGCGGTTTATATCAAGAAAAAGGCATTTC (protein concentration 10 nM) | 115 |
| TCTTGTATTTTCCTAAAGATTTGTGTGCTGTTTCTC (protein concentration 10 nM) | 100 |
| CCCCTCCAGACTCCCCTGACCCAGGGTGGAGGACAT (protein concentration 10 nM) | 161 |
| TCAGCCTGAGAGCTATGTGGGTGAATAAAAATAAAA (protein concentration 1 nM) | 499 |
| AGAGAATCTGATTGGTTGTTGACCTTTGGGACAAGT (protein concentration 10 nM) | 105 |
| GATATGAGATCAGAATGAGGCTGCATGAGAACAAGT (protein concentration 10 nM) | 112 |
| GTGAAACCAGGGCACAGGTAGAAATCCCTAGAGCAG (protein concentration 10 nM) | 138 |
| ATTTGGGTTCCAGCCCGCTAGCCTGCCTTTTCTCAT (protein concentration 10 nM) | 92.9 |
| TGGAATCTCATCCAAGCTGGATTTTGCGATCTTTGA (protein concentration 10 nM) | 104 |
